# Assay results reported in PubChem BioAssay (NCATS).
# Inconclusive results are not listed. Values without a mark were called inactive. The source made the active and inactive calls. The call rests on the fitted dose curve; in most records, active means well fitted inhibition curve with a large enough effect; inconclusive means small, poorly fitted or top-dose-only effect; inactive means flat fitted curve, though single readings scatter.
# Assay: Cytometry Cell-Based qHTS for Inhibitors of the mTORC1 Signaling Pathway in MEF cells (AID 2668);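 on activity change, negative = inhibition: Tsc2-/- p53-/- mouse embryonic fibroblasts stably re-expressing wild-type Tsc2; percent cells positive for phospho-rpS6 Ser235/236 relative to propidium iodide stain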
# Conditions: mTORC1 pathway readout; series mostly up to 38.3 µM; activity change, negative = inhibition: at the top concentration
# Description: NIH Molecular Libraries Probe Production Centers Network [MLPCN]
# NIH Chemical Genomics Center [NCGC]
# Assay Submitter (PI): Blenis, John; Hoffman, Greg; Harvard University
# NCGC Assay Overview: The mammalian target of rapamycin (mTOR) is an intracellular serine/threonine kinase Aberrant regulation of mTOR signaling plays a causative role in a number of human diseases, including cancer, benign tumors such as lymphangioleiomyomatosis (LAM) and Tuberous Sclerosis Complex (TSC), and metabolic diseases such as diabetes and obesity. This project aims to identify inhibitors of ribosomal protein S6 (rpS6) phosphorylation. The phosphorylation of rpS6 is a key event downstream of mTOR activation. The assay uses a phospho-specific antibody of phospho-rpS6 to detect inhibitors of mTOR activation. Mutations in the Tsc1 and Tsc2 genes are the underlying genetic lesions responsible for TSC, causing constitutive activation of the mTORC1 pathway and leading to profound effects on cell metabolism. Aberrant metabolism in cancer has recently received significant attention as a target to develop therapeutic agents in the treatment of cancer.1 As Tsc2-/- cells have lost the ability to respond to energy and growth factor deprivation, these cells are unable to properly down regulate cellular biosynthetic processes in response to metabolic stress, and are thus extremely sensitive to glucose deprivation-induced death.2 A central goal of this project is to explore the unique cell survival and metabolic properties of cells with Tsc1 or Tsc2 by screening for compounds that selectively target the Tsc2-/- MEFs by screening both Tsc2-/- and WT MEF cell lines. We hope to better understand these aspects of TSC physiology in order to exploit them for therapeutic benefit.
# NCGC Acumen Assay Protocol:
# For quantitative high throughput analysis of mTORC1 signaling, we developed a cell-based assay for immuno-fluorescence based detection of rpS6 phosphorylation on the Acumen Explorer that will be used a platform for the primary small molecule screen. Mouse embryonic fibroblasts (MEFs) are cultured in 1536-well plates using DMEM + 10% FBS. Twenty-four hrs after plating, test compounds (solubilized in DMSO) are delivered and incubated with the cells for 24 hrs at 37 degree Celsius. Following the incubation, media with compound is aspirated and the cells are fixed in 4% paraformaldehyde (PFA) containing PBS + 0.2% TX-100. Next, PFA is aspirated, cells are washed two times with PBS plus 0.2% TX-100 and the cells are blocked for 1 hr at room temperature (blocking buffer: LiCOR Blocking Buffer plus 0.2% TX-100). This is followed by aspiration and staining with Alexa-488 conjugated-phospho-rpS6 Ser235/236 antibody for 2 hours at room temperature (Cell Signaling Technology # 4803, 1:50 dilution in blocking buffer). Cells are washed two times with PBS plus 0.2% TX-100, and stained with 10 uM propidium iodide (PI) for 20-25 minutes for cell number measurement (1:500 dilution of Hoescht staining is also added for IN Cell imaging). The plates are scanned on the Acumen Explorer laser scanning instrument (TTP Labtech) using the 488nm laser for simultaneous excitation of the Alexa-488 and PI. The fluorescence emission from the Alexa-488 conjugated rpS6 phospho-235/236 antibody staining is selected using a […] band pass filter. Fluorescence emission from the PI stain is selected using a 575-640 nm band pass filter. The normalized phospho-S6 staining is calculated as the ratio of the integrated Alexa 488 intensity divided by the integrated PI intensity for the single concentration rapamycin control (7.5 nM) and DMSO columns. […] Inhibition of the pathway is defined based on the normalized phospho-S6 intensity in rapamycin treated cells. […]
# Potency means the concentration at half of the fitted maximal effect.
Compound,"activity change, negative = inhibition",Potency
CC(C)(C)NCC(O)COc1cccc2[nH]c(=O)[nH]c12 (stereo not given),3.29%,
O=C(O)/C=C/c1ccc(O)c(O)c1,0.184%,
CN1C2CCC1CC(OC(c1ccccc1)c1ccccc1)C2 (stereo not given),-2.65%,
CN1CCN(c2nc3cc(C(F)(F)F)ccc3n3cccc23)CC1,-5.11%,
Cc1nc2n(c(=O)c1CCN1CCC(c3noc4cc(F)ccc34)CC1)CCCC2O (stereo not given),0.425%,
NC(Cc1cccc(-c2ccccc2CP(=O)(O)O)c1)C(=O)O (stereo not given),6.76%,
C=CCn1c(=O)c2c(nc(-c3ccc(S(=O)(=O)O)cc3)n2C)n(C)c1=O,-2.17%,
CN(C)CCCc1cc(C(=O)Nc2ccc(-c3ccncc3)cc2)ccc1O,3.93%,
N#C/C(=C\c1ccc(O)c(O)c1)C(=O)NCCc1ccccc1,,10.4 µM (active)
N[C@H]1CONC1=O,-1.17%,
Brc1c(Br)c(Br)c2[nH]cnc2c1Br,-22.1%,
NCC(O)c1ccc(O)c(O)c1 (stereo not given),-3.06%,
COc1ccc2c(c1)c(CC(=O)O)c(C)n2Cc1ccc(Cl)cc1,-12.8%,
CC[C@H](NC(=O)c1c(C)c(-c2ccccc2)nc2ccccc12)c1ccccc1,-19.1%,
CN1CC(O)C(O)C(O)C1CO (stereo not given),3.25%,
CCCn1c(=O)c2[nH]c(-c3ccc(S(=O)(=O)O)cc3)nc2n(CCC)c1=O,12.9%,
OC[C@H]1O[C@H](n2cnc3c(N[C@H]4CCC[C@@H]4O)ncnc32)[C@H](O)[C@@H]1O,-0.198%,
CC1C(=O)N(C)C(=O)c2nc[nH]c21 (stereo not given),2.99%,
N=C(N)SCCN,-7.3%,
CC(=O)N[C@@H](Cc1c[nH]c2ccccc12)C(=O)OCc1cc(C(F)(F)F)cc(C(F)(F)F)c1,-0.666%,

Compound,"activity change, negative = inhibition",Potency
CN(C)C(=O)/N=N/C(=O)N(C)C,-10.9%,
C=C1C[C@@]23CC[C@H]4[C@@](C)(CCC[C@@]4(C)C(=O)OC4OC(CO)C(O)C(O)C4O)[C@@H]2CC[C@]1(OC1OC(CO)C(O)C(O)C1OC1OC(CO)C(O)C(O)C1O)C3 (stereo not given in full),5.64%,
Cc1cc(Cn2cnc3c2C[C@@H](C(=O)O)N(C(=O)C(c2ccccc2)c2ccccc2)C3)ccc1N,-8.05%,
N=C(N)c1ccc(OCCCCCOc2ccc(C(=N)N)cc2)cc1 (tested in a mixture with another compound),,10.4 µM (active)
NC(=O)c1cc[n+](CC2=C(C(=O)O)N3C(=O)[C@@H](NC(=O)[C@@H](c4ccccc4)S(=O)(=O)[O-])[C@H]3SC2)cc1,1.68%,
COc1ccc2c(c1)CCC1C2CC[C@@]2(C)C1CC[C@@H]2NCCCCCCN1C(=O)C=CC1=O (stereo not given in full),8.58%,
CCn1c(=O)[nH]c2cc(Cl)c(Cl)cc21,-12.9%,
CCN(c1nc(N)c(C(=O)N=C(N)N)nc1Cl)C(C)C,-7.21%,
COCc1nc2c([nH]1)c(=O)n(C)c(=O)n2CC(C)C,2.25%,
CNCCNS(=O)(=O)c1cccc2cnccc12,3.6%,
O=C1C2C=CC=CC2=NC(=S)N1CCN1CCC(=C(c2ccc(F)cc2)c2ccc(F)cc2)CC1 (stereo not given),3.02%,
CC(N)(Cc1ccc(O)c(O)c1)C(=O)O (stereo not given),4.54%,
NC(N)=N[C@@H](CCC(=O)O)C(=O)O,-2.75%,
NC(=O)CNCCC(c1ccccc1)c1ccccc1,-20.6%,
O=C(OCCN1CCOCC1)C1(c2ccccc2)CCCCC1,4.52%,
CC(N)(Cc1ccc(O)cc1)C(=O)O (stereo not given),-1.46%,
Nc1ncnc2c1ncn2C1CCCO1 (stereo not given),3.3%,
CC[N+](CC)(CC)CC(=O)Nc1c(C)cccc1C,0.0436%,
CC(N)=NCCCC[C@@H](N)C(=O)O,12.9%,
N#C/C(=C\c1ccc(O)c(O)c1)C(=O)NCCCNC(=O)/C(C#N)=C/c1ccc(O)c(O)c1,-4.24%,
